Test [1] can be described thus: qHTS assay to identify small molecule antagonists of the thyroid receptor (TR) signaling pathway - cell viability counter screen (AID 743064). Note: nearly all actives have a fitted effect of over 50% in size. Note: potency is the fitted concentration of half-maximal effect. In a few lines: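 Viability of T3-stimulated (1 nM final) GH3.TRE-Luc cells is measured by CellTiter-Fluor fluorescence after 23.5 h compound exposure at 37 °C plus 30 min reagent incubation.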
(In general: qHTS replaces the single test concentration by a dilution series.)

Test [2] in a line: qHTS assay to identify small molecule antagonists of the thyroid receptor (TR) signaling pathway (AID 743065). Note: nearly all actives have a fitted effect of over 55% in size. Note: potency is the fitted concentration of half-maximal effect. A digest of the protocol:
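GH3.TRE-Luc rat pituitary cells (two TREs driving luciferase) were dosed with compound, then stimulated with 1 nM T3 (final) for 23.5 h at 37 C. ONE-Glo luminescence was the read-out, with CellTiter-Fluor fluorescence as the cytotoxicity counter-screen.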

Test [3] deals with thyroid hormone receptor (rat, GH3 cells). The experiment in a line: qHTS assay to identify small molecule agonists of the thyroid receptor (TR) signaling pathway (AID 743066; calls by dose curve).
A short description of test [4]: qHTS assay to identify small molecule antagonists of the estrogen receptor alpha (ER-alpha) signaling pathway - cell viability counter screen (AID 743074; calls by dose curve; note: nearly all actives have a fitted effect of over 45% in size; note: potency is the fitted concentration of half-maximal effect).
Test [5] can be described thus: qHTS assay to identify small molecule antagonists of the estrogen receptor alpha (ER-alpha) signaling pathway using the BG1 cell line - cell viability counter screen (AID 743081).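 Note: compound given together with 17beta-estradiol as the ER stimulus; nearly all actives have a fitted effect of over 45% in size.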 Note: potency is the fitted concentration of half-maximal effect.
Another test deals with Aromatase (Homo sapiens) (UniProt P11511). As to the kind of experiment: qHTS assay to identify aromatase inhibitors (AID 743083). Note: nearly all actives have a fitted effect of over 55% in size. Note: potency is the fitted concentration of half-maximal effect.
Aromatase (Homo sapiens), sequence (P11511 whole entry, looked up): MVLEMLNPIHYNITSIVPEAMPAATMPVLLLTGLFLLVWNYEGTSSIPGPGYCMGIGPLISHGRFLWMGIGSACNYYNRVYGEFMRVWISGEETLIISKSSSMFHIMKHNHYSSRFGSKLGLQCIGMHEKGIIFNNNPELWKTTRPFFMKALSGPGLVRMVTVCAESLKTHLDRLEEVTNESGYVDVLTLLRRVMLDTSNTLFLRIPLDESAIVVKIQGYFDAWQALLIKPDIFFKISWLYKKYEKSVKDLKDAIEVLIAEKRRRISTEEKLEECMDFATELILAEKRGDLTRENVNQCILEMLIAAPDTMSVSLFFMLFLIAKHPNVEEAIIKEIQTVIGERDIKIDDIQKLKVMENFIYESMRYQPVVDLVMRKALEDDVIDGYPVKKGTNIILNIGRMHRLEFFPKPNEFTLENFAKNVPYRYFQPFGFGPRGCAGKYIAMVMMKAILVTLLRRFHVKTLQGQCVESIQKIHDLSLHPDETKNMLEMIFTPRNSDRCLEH
A short description of test [6]: qHTS assay to identify aromatase inhibitors - cell viability counter screen (AID 743084).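 Note: cells stimulated with testosterone during compound exposure; nearly all actives have a fitted effect of over 55% in size.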 Note: potency is the fitted concentration of half-maximal effect.
Test [7] concerns the target Aryl hydrocarbon receptor (Homo sapiens) (UniProt P35869). As to the kind of experiment: qHTS assay to identify small molecule that activate the aryl hydrocarbon receptor (AhR) signaling pathway (AID 743085).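 For activation: HG2L7.5c1 human HepG2 liver cells with stably integrated DRE-driven firefly reporter.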 Note: nearly all actives have a fitted effect of over 15% in size. Note: potency is the fitted concentration of half-maximal effect. A digest of the protocol: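 A multiplexed format paired cell viability (CellTiter-Fluor fluorescence) with AhR-dependent luciferase output (ONE-Glo luminescence) in the same wells of HepG2 DRE-luc cells after 24 h compound exposure at 37C.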

Test [8] can be described thus: qHTS assay to identify small molecule that activate the aryl hydrocarbon receptor (AhR) signaling pathway - cell viability counter screen (AID 743086). Note: nearly all actives have a fitted effect of over 45% in size. Note: potency is the fitted concentration of half-maximal effect. A digest of the protocol: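 HepG2-AhR-luc (HG2L7.5c1) cells, 4000/well, treated 24 h at 37 C with compound; viability measured as CellTiter-Fluor fluorescence after 30 min in the same wells as the luciferase read.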

Test [9] deals with Peroxisome proliferator-activated receptor gamma (Homo sapiens) (UniProt P37231). The experiment in a line: qHTS assay to identify small molecule agonists of the peroxisome proliferator-activated receptor gamma (PPARg) signaling pathway (AID 743094; active = well fitted activation curve with a large enough effect in the signal ratio in the repeat runs, not every such curve was filed as active; inconclusive = weak or mixed curves, or effect the other way; inactive = no such curve, though single readings can be large or run the other way; the % refers to the signal ratio). In a few lines:
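Agonism was assessed in a beta-lactamase reporter system, HEK293H cells with a stably integrated UAS-bla construct under PPARg control; the 17 h treatment at 37C preceded a 1 h room-temperature FRET substrate read.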

The target is the same in test [10]. As to the kind of experiment: qHTS assay to identify small molecule antagonists of the peroxisome proliferator-activated receptor gamma (PPARg) signaling pathway (AID 743191; calls by dose curve; note: nearly all actives have a fitted effect of over 30% in size). A digest of the protocol:
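GeneBLAzer PPARg UAS-bla HEK293H cells, 5 h post-plating, exposed to compounds 17 h at 37C. LiveBLAzer B/G FRET substrate added for 1 h at room temperature; beta-lactamase reporter read by fluorescence intensity.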

Test [11] is described as follows: qHTS assay to identify small molecule antagonists of the peroxisome proliferator-activated receptor gamma (PPARg) signaling pathway - cell viability counter screen (AID 743194). Note: nearly all actives have a fitted effect of over 55% in size. Note: potency is the fitted concentration of half-maximal effect. As to conditions: Potency: co-treated with 50 nM rosiglitazone unless noted. In a few lines:
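Cytotoxicity counter screen in PPARg-bla HEK293H cells, same wells as reporter assay. Compounds plus 50 nM rosiglitazone (final) for 17 h at 37 C, then viability read by CellTiter-Glo luminescence.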

Test [12] can be described thus: qHTS assay for small molecule agonists of the antioxidant response element (ARE) signaling pathway (AID 743202; active = well fitted activation curve with a large enough effect in the signal ratio in the repeat runs, not every such curve was filed as active; inconclusive = weak or mixed curves, or effect the other way; inactive = no such curve, though single readings can be large or run the other way; the % refers to the signal ratio; note: potency is the fitted concentration of half-maximal effect). In a few lines:
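HepG2 ARE-bla cells; 16 h treatment at 37 C; FRET-based beta-lactamase fluorescence read after 2 h substrate incubation at room temperature.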

Test [13] can be described thus: qHTS assay for small molecule agonists of the antioxidant response element (ARE) signaling pathway - cell viability counter screen (AID 743203; calls by dose curve; note: nearly all actives have a fitted effect of over 55% in size; note: potency is the fitted concentration of half-maximal effect). In a few lines:
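ATP content via CellTiter-Glo luminescence served as the viability measure. Cells: ARE-bla HepG2, 2,000 per well. Exposure: 16 hrs, 37C/5% CO2.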

The nature of test [14]: qHTS assay for small molecule activators of the heat shock response signaling pathway - cell viability counter screen (AID 743209). Note: nearly all actives have a fitted effect of over 50% in size. Note: potency is the fitted concentration of half-maximal effect. In a few lines:
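Compounds dissolved in DMSO were added to overnight-plated HSE-bla HeLa cells and left 5 h at 37 C. Cell viability was quantified by luminescence using CellTiter-Glo.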

Test [15] is described as follows: qHTS assay for small molecule activators of the heat shock response signaling pathway (AID 743210; active = well fitted activation curve with a large enough effect in the signal ratio in the repeat runs, with a control signal flat, not every such curve was filed as active; inconclusive = weak or mixed curves; the % refers to the signal ratio;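 note: HeLa cells with beta-lactamase reporter driven by heat shock elements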). In a few lines: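 Following overnight attachment, HSE-bla HeLa cells received test compounds for 5 h at 37 C; beta-lactamase activity was then detected via FRET substrate fluorescence.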
Test [16] addresses Estrogen receptor (Homo sapiens) (UniProt P03372). The experiment in a line: qHTS assay to identify small molecule agonists of the estrogen receptor alpha (ER-alpha) signaling pathway (AID 743075; calls by dose curve; note: potency is the fitted concentration of half-maximal effect).
For test [17] the target is unchanged. The experiment in a line: qHTS assay to identify small molecule antagonists of the estrogen receptor alpha (ER-alpha) signaling pathway (AID 743069; active = well fitted curve in the direction sought with a large enough effect in the signal ratio in the repeat runs, not every such curve was filed as active; inconclusive = weak or mixed curves, or effect the other way; inactive = no such curve, though single readings can be large or run the other way; the % refers to the signal ratio; note: potency is the fitted concentration of half-maximal effect). In a few lines:
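In this cell-based reporter format, GripTite HEK293 cells harbouring ER-alpha-UAS-bla were grown overnight with 2% charcoal-stripped FBS, dosed with DMSO-dissolved compounds, then challenged with 17beta-estradiol. After 18 hr at 37C, beta-lactamase activity was detected by FRET fluorescence.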

Test [18] shares this target. The experiment in a line: qHTS assay to identify small molecule agonists of the estrogen receptor alpha (ER-alpha) signaling pathway using the BG1 cell line (AID 743079). Note: nearly all actives have a fitted effect of over 20% in size. Note: potency is the fitted concentration of half-maximal effect. As to conditions: BG1Luc4E2 cells, ERE-luciferase agonist, 22 h; activation: at 70.3 µM (top of the series) unless noted.
Test [19] can be described thus: qHTS assay to identify small molecule antagonists of the estrogen receptor alpha (ER-alpha) signaling pathway using the BG1 cell line (AID 743080; calls by dose curve;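 note: BG1 cells stimulated with 17beta-estradiol alongside compound; nearly all actives have a fitted effect of over 25% in size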; note: potency is the fitted concentration of half-maximal effect). A digest of the protocol: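 After 5 days in phenol-red-free 10% charcoal-stripped FBS medium, BG1-Luc-4E2 cells were seeded, left 24 h at 37 C, co-treated with compounds and 17beta-estradiol for 21.5 h, then assayed for viability and luciferase.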

The structures appear in SMILES notation. “And” between values parts separate entries of the source, which are not always exact repeats. Equal entries are not always repeated. Some compounds were tested as several samples or in several runs, with calls that do not always agree. The source made the active and inactive calls. Unless noted, calls come from the whole dose curve; as a rule, active = well fitted curve in the direction sought with a large enough effect in the repeat runs; inconclusive = weak or mixed curves; inactive = no such curve, though single readings can be large; an effect the other way counts as inactive or inconclusive.

Estrogen receptor (Homo sapiens), sequence (P03372 whole entry, looked up): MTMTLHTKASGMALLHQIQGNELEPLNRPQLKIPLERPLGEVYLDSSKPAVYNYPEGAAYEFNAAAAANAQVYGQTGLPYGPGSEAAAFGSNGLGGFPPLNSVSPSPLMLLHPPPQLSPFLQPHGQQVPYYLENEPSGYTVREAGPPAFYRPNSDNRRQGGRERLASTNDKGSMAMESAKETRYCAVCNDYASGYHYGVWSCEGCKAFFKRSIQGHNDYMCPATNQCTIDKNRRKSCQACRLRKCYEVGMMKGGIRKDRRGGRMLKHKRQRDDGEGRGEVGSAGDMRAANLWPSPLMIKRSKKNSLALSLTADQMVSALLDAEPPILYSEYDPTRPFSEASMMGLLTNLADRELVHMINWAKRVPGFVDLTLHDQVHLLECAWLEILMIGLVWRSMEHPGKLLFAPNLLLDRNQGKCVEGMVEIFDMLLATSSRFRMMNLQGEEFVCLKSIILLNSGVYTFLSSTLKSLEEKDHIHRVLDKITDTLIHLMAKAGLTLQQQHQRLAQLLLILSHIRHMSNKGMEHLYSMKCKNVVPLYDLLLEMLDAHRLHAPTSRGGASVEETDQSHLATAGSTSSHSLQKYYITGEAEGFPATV
Aryl hydrocarbon receptor (Homo sapiens), sequence (P35869 whole entry, looked up): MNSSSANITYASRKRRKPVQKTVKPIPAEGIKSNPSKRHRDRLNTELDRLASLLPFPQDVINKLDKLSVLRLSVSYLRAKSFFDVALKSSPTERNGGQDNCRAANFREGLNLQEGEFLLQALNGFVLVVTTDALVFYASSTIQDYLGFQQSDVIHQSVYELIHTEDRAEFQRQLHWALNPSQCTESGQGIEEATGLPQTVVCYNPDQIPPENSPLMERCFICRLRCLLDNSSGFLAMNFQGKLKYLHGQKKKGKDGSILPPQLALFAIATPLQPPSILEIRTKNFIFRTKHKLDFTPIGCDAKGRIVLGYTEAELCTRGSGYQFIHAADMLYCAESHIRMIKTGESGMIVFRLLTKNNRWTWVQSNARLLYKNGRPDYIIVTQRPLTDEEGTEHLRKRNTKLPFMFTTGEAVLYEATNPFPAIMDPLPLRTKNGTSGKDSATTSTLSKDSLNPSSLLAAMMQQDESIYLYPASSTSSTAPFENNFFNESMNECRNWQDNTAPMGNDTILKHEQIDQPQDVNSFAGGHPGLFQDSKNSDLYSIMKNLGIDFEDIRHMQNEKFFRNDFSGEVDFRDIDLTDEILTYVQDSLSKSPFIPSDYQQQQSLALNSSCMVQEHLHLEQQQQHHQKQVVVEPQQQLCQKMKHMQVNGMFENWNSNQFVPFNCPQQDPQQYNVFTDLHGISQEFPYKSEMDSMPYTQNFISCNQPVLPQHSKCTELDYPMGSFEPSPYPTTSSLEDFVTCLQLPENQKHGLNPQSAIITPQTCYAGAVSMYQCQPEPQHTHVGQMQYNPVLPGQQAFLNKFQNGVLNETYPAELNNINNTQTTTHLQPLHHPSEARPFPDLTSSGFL
Peroxisome proliferator-activated receptor gamma (Homo sapiens), sequence (P37231 whole entry, looked up): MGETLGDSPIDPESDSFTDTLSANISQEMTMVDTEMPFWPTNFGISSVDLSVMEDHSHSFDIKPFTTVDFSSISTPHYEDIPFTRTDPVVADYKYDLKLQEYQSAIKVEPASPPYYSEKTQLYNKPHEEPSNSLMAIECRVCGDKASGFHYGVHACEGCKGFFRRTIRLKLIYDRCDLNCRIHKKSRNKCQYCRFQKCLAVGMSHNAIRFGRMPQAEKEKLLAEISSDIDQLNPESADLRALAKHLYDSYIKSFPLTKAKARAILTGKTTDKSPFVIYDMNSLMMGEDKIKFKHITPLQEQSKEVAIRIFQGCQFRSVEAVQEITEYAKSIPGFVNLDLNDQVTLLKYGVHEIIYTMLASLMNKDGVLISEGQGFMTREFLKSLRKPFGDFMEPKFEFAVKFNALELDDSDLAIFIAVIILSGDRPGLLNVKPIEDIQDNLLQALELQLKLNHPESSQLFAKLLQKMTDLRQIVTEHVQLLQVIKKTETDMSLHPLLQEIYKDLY

As for `Clc1cccc(Cl)c1`, the Potency result (in [1]; in [2]; in test [3]; in test [4]; in test [5]; with Aromatase (Homo sapiens)) was “inactive” throughout. The Potency entry in [6], in test [7], in test [8], in test [9], in test [10] and in test [11] was “inactive” each time. Moreover, the Potency result in test [12], in [13], in test [14] and in test [15] was “inactive” throughout.
Regarding `C=CC(=O)OCC(CC)(COC(=O)C=C)COC(=O)C=C`, the Potency in [1] is 4.99 µM (active) and 6.86 µM (active); in test [2], 3.15 µM (active) and 4.33 µM (active); in test [4], 56.4 µM (active) and 54.9 µM (active); in test [16], 22.5 µM [inconclusive] (active) and 9.77 µM [inconclusive] (active); in test [5], 79 µM (active) and 54.5 µM (active); with Aromatase (Homo sapiens), 4.99 µM (active) and 6.86 µM (active). Besides, the Potency is 6.28 µM (active) and 6.86 µM (active) in [6]; 31.5 µM (active) and 27.3 µM (active) in test [8]; 28.3 µM (active) and 9.77 µM (active) in test [11]; “inactive and 61.1 µM (active)” in test [13]; 3.56 µM (active) and 1.55 µM (active) in test [14]. For the same molecule, the Potency result in [3] and in test [7] was “inactive” throughout.
`ClCc1ccccn1`: the Potency result in test [1], in test [2], in [3], in test [17], in test [16] and in test [18] was “inactive” in each case. Further, the Potency entry (in [19]; in [5]; in the test with Aromatase (Homo sapiens); in test [6]; in [7]; in [8]) was “inactive” throughout. Besides, the Potency result in test [9], in test [10], in test [11], in [12], in test [13] and in test [14] was “inactive” in each case. The Potency entry in test [15] was “inactive”.
Regarding `CCC(=O)Nc1ccc(Cl)c(Cl)c1`, the Potency entry (in test [1]; in [3]; in [4]; in [5]; with Aromatase (Homo sapiens); in test [6]) was “inactive” throughout. Further, the Potency result in test [8], in test [9], in test [11], in [13], in test [14] and in [15] was “inactive” in each case. For the same molecule, the Potency in test [2] is 49.5 µM (active); in [7] it was 54.5 µM (active).
Consider `N#Cc1nn(-c2c(Cl)cc(C(F)(F)F)cc2Cl)c(N)c1S(=O)C(F)(F)F` (centres undefined), for which the Potency in test [1] is 29.8 µM (active) and 61.5 µM (active); in test [2], 26.6 µM (active) and 19.4 µM (active); in test [17], 17.5 µM [inconclusive] (active); in test [19], 7.5 µM (active) and 24.5 µM (active); with Aromatase (Homo sapiens) it was 33.5 µM (active) and 19.4 µM (active); in test [8], “inactive and 30.8 µM (active)”. The Potency result in test [3], in test [4], in test [16], in test [5], in test [6] and in test [7] was “inactive” throughout. In addition, the Potency result in test [9], in test [10], in [11] and in [14] was “inactive” each time.
Take `C[C@]12CC[C@H]3[C@@H](CCC4=CC(=O)CC[C@@H]43)[C@@H]1CC[C@@H]2O`: the Potency result (in test [1]; in test [3]; in [4]; in test [19]; in [5]; with Aromatase (Homo sapiens)) was “inactive” throughout. For the same molecule, the Potency result in test [6], in test [7], in [8], in [9], in test [11] and in [13] was “inactive” throughout. In addition, the Potency result in [14] and in test [15] was “inactive” in each case. In addition, the Potency in test [2] was 21.1 µM (active) and 13.3 µM (active) and 30.4 µM (active); in test [16], 1.34 µM [inconclusive] (active) and 268 nM [inconclusive] (active) and 243 nM [inconclusive] (active); in [18] it was 106 nM (active) and 59.6 nM (active) and 108 nM (active); in test [12], 34.1 µM (active).
As for `Nc1ncn[nH]1`, the Potency result (in test [1]; in test [2]; in test [3]; in test [4]; in [5]; with Aromatase (Homo sapiens)) was “inactive” throughout. Further, the Potency entry in [6], in test [7], in test [8], in test [9], in test [10] and in [11] was “inactive” throughout. In addition, the Potency entry in test [12], in test [13], in [14] and in test [15] was “inactive” throughout.
For the molecule `CCNCC`, the Potency result (in [1]; in [2]; in [3]; in test [4]; in test [5]; in the test with Aromatase (Homo sapiens)) was “inactive” in each case. Further, the Potency result in [6], in test [7], in test [8], in test [9], in test [10] and in test [11] was “inactive” throughout. Also, the Potency result in test [12], in [13], in test [14] and in [15] was “inactive” in each case.
For `COP(=O)(NC(C)=O)SC` (centres undefined), the Potency entry (in [1]; in test [2]; in [3]; in [4]; in [5]; with Aromatase (Homo sapiens)) was “inactive” in each case. For the same molecule, the Potency entry in test [6], in test [7], in test [8], in test [9], in test [10] and in test [11] was “inactive” each time. The Potency entry in test [12], in test [13], in [14] and in test [15] was “inactive” in each case.
On to `N#CC(c1ccccc1)c1ccccc1`, for which the Potency result (in test [1]; in test [2]; in [3]; in test [4]; in test [5]; in the test with Aromatase (Homo sapiens)) was “inactive” in each case. Further, the Potency result in test [6], in test [8], in test [9], in [10], in test [11] and in test [12] was “inactive” throughout. Besides, the Potency result in test [13], in [14] and in test [15] was “inactive” in each case.
Turning to `CC(C)(C#N)N=NC(C)(C)C#N`, the Potency result in [1], in [17], in [4], in test [16], in test [18] and in test [19] was “inactive” in each case. Besides, the Potency entry (in test [5]; in the test with Aromatase (Homo sapiens); in test [6]; in [7]; in test [8]; in [9]) was “inactive” throughout. Further, the Potency result in test [10], in test [11], in test [12], in test [13], in [14] and in test [15] was “inactive” throughout.
On to `O=C(O)c1nn(Cc2ccc(Cl)cc2Cl)c2ccccc12`, for which the Potency entry in [1], in test [3], in test [17], in test [4], in test [19] and in test [5] was “inactive” each time. Besides, the Potency entry (in the test with Aromatase (Homo sapiens); in test [6]; in [7]; in test [8]; in test [11]; in [13]) was “inactive” in each case. Moreover, the Potency result in [14] and in [15] was “inactive” in each case. Further, the Potency in test [16] was 95.2 nM [inconclusive] (active) and inactive; in test [18], 6.68 µM (active) and inactive; in test [12], 54.1 µM (active).
